The target of test [1] is Tumor necrosis factor receptor superfamily member 10B (Homo sapiens) (UniProt O14763). Description: caspase-8 TRAIL sensitization, hit retest, confirmation, cell-based, NB7+caspase-8, with/without TRAIL, luminescence panel (AID 651596). The following applies: NB7 neuroblastoma + caspase-8, TRAIL sensitization, luminescence viability, with TRAIL, mean of runs, at 10 µM, stronger effect = higher value.

Assay in test [2]: as above
The note with it: NB7 neuroblastoma + caspase-8, without TRAIL, luminescence viability, without TRAIL, mean of runs, at 10 µM.

Tumor necrosis factor receptor superfamily member 10B (Homo sapiens), sequence (O14763 whole entry, looked up): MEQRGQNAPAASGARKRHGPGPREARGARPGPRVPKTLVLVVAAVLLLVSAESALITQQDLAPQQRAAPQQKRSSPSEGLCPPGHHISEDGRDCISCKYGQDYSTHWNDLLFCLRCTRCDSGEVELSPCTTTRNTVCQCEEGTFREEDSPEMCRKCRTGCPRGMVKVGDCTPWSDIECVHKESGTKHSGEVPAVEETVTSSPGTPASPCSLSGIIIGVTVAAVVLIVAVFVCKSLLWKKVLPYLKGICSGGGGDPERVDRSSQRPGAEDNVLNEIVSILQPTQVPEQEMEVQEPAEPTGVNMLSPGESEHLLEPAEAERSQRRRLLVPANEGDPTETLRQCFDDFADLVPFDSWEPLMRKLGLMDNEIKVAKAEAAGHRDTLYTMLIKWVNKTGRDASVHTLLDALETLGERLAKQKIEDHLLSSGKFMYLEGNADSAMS

On to `CCc1cc2c(=O)c(-c3cnn(-c4ccccc4)c3)c(C)oc2cc1OCC(=O)Nc1ccc(F)c(F)c1`, for which the figures for the activity in test [1] and in test [2] were 37.2% and 26.4%, respectively.
In the case of `CCCCc1ccc(NC(=O)c2cnccn2)cc1`, the activity was found to be 53.3% in test [1] and 45.1% in test [2].
Turning to `Cc1cc(C)cc(N2C(N)=NC(N)=NC2c2cccc(Cl)c2)c1` (stereo unspecified), the activity was 57.8% in test [1] and 74.3% in test [2].
Taken in the same sequence, the figures for `Cc1ccc(-n2c(-c3ccc(Br)cc3)c[n+]3c2CCc2ccc4cccnc4c2-3)cc1` were 70.2% and 63%.
Taken in the same sequence, the figures for `CN1CCN(c2nc(-c3ccc(C(C)(C)C)cc3)nc3ccccc23)CC1` were 67.9% and 69.6%.
On the same counts, the results for `CC[C@H]1CN2CCc3cc(OC)c(OC)cc3C2C[C@@H]1C[C@H]1NCCc2cc(OC)c(OC)cc21` (stereo partly specified) are 70% and 83.4%.
In the case of `COc1cccc(C=NNc2nnc(NN=Cc3cccc(OC)c3OC)c3ccccc23)c1OC`, the activity in test [1] turned out to be 83.2%; in test [2], 75%.
On the same counts, the results for `CCCC(=O)Nc1ccc(-c2csc(N/N=C\c3ccncc3)n2)cc1` are 61.5% and 65.6%.
`Cc1ccsc1/C=C/c1ccc2ccccc2n1`: the activity in test [1] was 42.2%; in test [2] it was 30.9%.
Taken in the same sequence, the figures for `Cc1ccc(C(=O)Nc2ccc(C)c(S(=O)(=O)N(C)C)c2)s1` were 52.5% and 66.5%.
Taken in the same sequence, the figures for `S=c1nc[nH]c2nc[nH]c12` were 64.5% and 69%.
On the same counts, the results for `O=c1c2[nH]c3ccccc3c2ncn1C1CCCCC1` are 75.2% and 74.8%.
On to `CCCCN=C1NN=C(c2ccc3c(c2)OCCO3)CS1`, for which the figures for the activity in test [1] and in test [2] were 47.9% and 31.8%, respectively.
Taken in the same sequence, the figures for `CC(C)c1ccc(NC(=O)Nc2nc(C(N)C3CCCCC3)cs2)cc1` (stereo unspecified) were 92.2% and 99.3%.
In the case of `COc1ccc(-c2cc(-c3ccccc3)c(C#N)c(S(C)(=O)=O)n2)cc1`, the results for the activity in test [1] and in test [2] were 79.3% and 96.9%, respectively.
Taken in the same sequence, the figures for `O=C(NC(=S)Nc1nc2ccc(F)cc2s1)c1ccco1` were 85.3% and 77.4%.
Taken in the same sequence, the figures for `CCCc1cc(=O)[nH]c(SCC(=O)Nc2sc(C(N)=O)c(C)c2C(=O)OCCOC)n1` were 84.6% and 86.4%.
On the same counts, the results for `Cc1ccc(NC(=O)c2ccc(C)cc2)cc1` are 64.9% and 63.8%.
Take `COc1ccc(-c2cc3ccccc3c(=O)o2)cc1`: the activity worked out at 49.4% in test [1] and 56.6% in test [2].
Taken in the same sequence, the figures for `Nc1ccc(C(=O)Nc2nc3ccccc3s2)cc1` were 44.8% and 41%.
As for `Cc1ccsc1C(=O)Nc1nc2ccccc2[nH]1`, the activity in test [1] is 82%; in test [2], 85.7%.
In the case of `Nc1nc(N)c2cc(CNc3ccc(Cl)c(Cl)c3)ccc2n1`, the activity in test [1] was determined as 85.2%; in test [2] it was 73.4%.
On the same counts, the results for `S=C(Nc1ccc(Cl)cc1)c1nc2ccccc2[nH]1` are 60.6% and 65.9%.
As to `C#CCSc1nnc(-c2ccc(OC)cc2)o1`, the values for the activity in test [1] and in test [2] were 97.1% and 89.3%, respectively.
On the same counts, the results for `Cc1ccc(NC(=O)c2ccccc2)s1` are 40.7% and 32%.
In the case of `CC(C)Oc1ccc(C(=O)NC2=NCCS2)cc1`, the figures for the activity in test [1] and in test [2] were 57.7% and 61.8%, respectively.
As for `COc1cc(NC(=O)c2cc3cccc(OC)c3o2)cc(C(=O)Nc2cccc(C(F)(F)F)c2)c1`, the activity in test [1] came to 36.8%; in test [2] it was 33.5%.
Consider `CC(C)C[C@H](NC(=O)c1nc[nH]c1C(=O)N[C@@H](CCCCNC(=O)OC(C)(C)C)C(=O)OC(C)(C)C)C(=O)OC(C)(C)C`, for which the activity in test [1] worked out at 84.7%; in test [2], 68.1%.
On the same counts, the results for `Cc1ccc(/C=N/NC(=O)c2cc(C)oc2C)cc1` are 45.1% and 55%.
On the same counts, the results for `c1ccc2nc(-c3nc4ccccc4o3)ccc2c1` are 79.6% and 76%.
On the same counts, the results for `Cc1cc(N2CCOCC2)n2ncc(-c3ccccc3)c2n1` are 66.8% and 52.8%.
In the case of `Cc1cccc(NC2=NC(C)(C)N=C(N)N2)c1`, the activity in test [1] was 82.5%; in test [2] it was 83.2%.
On the same counts, the results for `Cc1ccc(CSc2nc3ncccc3[nH]2)cc1` are 71% and 68.2%.
Taken in the same sequence, the figures for `CCc1nc(N)nc(N)c1-c1ccc(NCCN)c([N+](=O)[O-])c1` were 80.7% and 81.5%.
On the same counts, the results for `O=C(O)c1ccc(N/N=C/c2cc3cc4c(cc3nc2Cl)OCCO4)cc1` are 96.3% and 95.3%.
With `COc1ccc2c(c1OC)C(=O)OC2Nc1nc(-c2ccc(-c3ccccc3)cc2)cs1` (stereo unspecified), the activity was found to be 47.4% in test [1] and 49.4% in test [2].
As to `CCC(=O)Nc1ccc(C(=O)Cn2ncc(Cl)c(Cl)c2=O)cc1`, the activity in test [1] was 99.4%; in test [2], 99.3%.
On the same counts, the results for `Nc1nc(N)c2nc(-c3ccccc3)c(N)nc2n1` are 74.7% and 80.7%.
On the same counts, the results for `CCOc1ccc(C(=O)O/N=C(\N)c2ccccn2)cc1OCC` are 82.3% and 88.9%.
Taken in the same sequence, the figures for `N=NC(=O)c1ccccc1Nc1c(O)[nH]c2ccccc12` were 93.5% and 92.1%.
On to `C#CCN(C[C@@H]1[C@@H](OC(=O)NCc2ccccc2F)[C@@H](OC(=O)NCc2ccccc2F)Cn2c(=O)ccc(=O)n21)S(=O)(=O)c1ccc(C)cc1`, for which the activity in test [1] came to 95%; in test [2] it was 93.6%.
Consider `O=C(Nc1ccc2c(c1)OCCO2)c1ccc(Cl)cc1`, for which the activity in test [1] came out at 66.3%; in test [2] it was 69.5%.
On the same counts, the results for `O=C(Nc1ccc(-c2cn3ccccc3n2)cc1)c1cccs1` are 76.2% and 66.1%.
Taken in the same sequence, the figures for `CC1(C)N=C(N)N=C(N)N1CCCCc1ccccc1` were 63.6% and 68.3%.
Taken in the same sequence, the figures for `O=C(Nc1ccc(Cl)c(Cl)c1)Nc1ccccc1C(=O)O` were 44.6% and 42.5%.
In the case of `C=C(C)CSc1nnc2n(Cc3ccccc3)c(=O)c3c4c(sc3n12)CCC4`, the activity in test [1] stood at 90.4%; in test [2], 90%.
Taken in the same sequence, the figures for `CC(=O)c1sc(NC(=O)c2ccc(C(C)(C)C)cc2)nc1C` were 30.1% and 35.9%.
Turning to `CC1CCN(c2ccc(-c3ccc(NC(=O)C(F)(F)F)cc3)nn2)CC1`, the activity in test [1] worked out at 94.6%; in test [2] it was 96%.

(Values after PubChem BioAssay.)
